Results reported in PubChem BioAssay (EPA / NIEHS).
“And” between values parts separate entries of the source, which are not always exact repeats. Identical values can stand only once. A structure can be active in one record and inactive in another. The source made the active and inactive calls. How the source made its calls: active means hit-call score of the fitted dose curve at least 0.9, where 1 is the maximum; inactive means score below 0.9.

Read-out: Pyruvate Dehydrogenase Kinase 4 (PDK4), PDK4 (gene 5166)
Assay: LTEA_HepaRG_PDK4: Life Technologies and Expression Analysis (LTEA) Assay for Pyruvate Dehydrogenase Kinase 4 (PDK4) using HepaRG (AID 2283525)
Details: mRNA level, 48 h; actives raise or lower the signal
Procedure: LTEA_HepaRG is a cell based, multiplexed-readout assay that uses HepaRG, a human liver cell line, with measurements taken at 48 hours after chemical dosing on a 96-well plate.LTEA_HepaRG_PDK4 is one of 102 assay component(s) measured in the LTEA HepaRG cell culture assay. It is a marker of Diseases associated with PDK4 including Platelet Glycoprotein Iv Deficiency and Diabetes Mellitus, Noninsulin-Dependent.Data from the assay component LTEA_HepaRG_PDK4 was analyzed into 1 endpoint. This assay endpoint, LTEA_HepaRG_PDK4, was analyzed with bidirectional fitting relative to DMSO as the negative control and baseline of activity. Using a type of inducible reporter, measures of mRNA induction for gain or loss-of-signal activity can be used to understand regulation of transcription factor activity. To generalize the intended target to other relatable targets, this assay endpoint is annotated to the kinase intended target family, where the subfamily is serine/threonine kinase.
A total of 1060 chemcials from the ToxCast library were tested in eight-point concentration-response experiments. Cell culture and cytotoxicity assays were conducted at Thermo Fisher Scientific's Custom Services facility (Madison, WI). A single lot of human HepaRG cells (Thermo Fisher Scientific, Frederick, MD) was used for the cell culture experiments. 96-well format collagen type I coated plates of human HepaRG cells were prepared using established methods. Briefly, cryopreserved HepaRG cells were thawed, plated at a density of approximately 100,000 cells/well in HepaRG Thaw, Plate, and General Purpose media (HPRG770, Thermo Fisher Scientific), and incubated for 48 hours. 0.5% DMSO was selected as vehicle control to balance the requisite need of DMSO in HepaRG cultures to maintain differentiation (for example, baseline metabolism, proportions of hepatocytes vs. cholangiocytes), while enabling further hepatic receptor pathway activation (for example, PXR and CAR) in response to chemical exposure. 48 hours after plating, the culture medium was replaced with HepaRG Serum-Free Incudtion Media. Cells were exposed to each test chemical in duplicate and maintained in CO2 incubators for another 48 hours. Chemical plates were thawed to room temperature and 200x concentrations of treatment groups were prepared. 8-point conentration-reponse curves were made with the highest exposure at 100 uM, followed by half-log dilutions, all in 0.5% DMSO. Each test plate contained variouse controls, induction positive controls (1mM phenobarbital), cytotoxicity positive controls ([…] aflatoxin B1), vehicle controls (0.5% DMSO), and total lysis controls (0.5% DMSO). Cell morphology images were taken using an Essen IncuCyte FLR automated microscope, with six 96-well plates imaged in about 24 minutes. Images were captured and exported and JPEG files. Spent culture media was transfered to black-well plates for the LDH assay, and remaining media was sorted at -80 C for later use. Cells were treated with RLT buffer and frozen until shipped for gene expression analysis. Total RNA was isolated from the cell suspension in 75 uL of Buffer RLT (Qiagen, Germantown, MD 20874) by Quintiles/Expression Analysis (Durham, NC) using a custom isolation procedure. Total RNA from each plate well was transferred to a preamplification plate. Fluidigm's 96.96 Dynamic ArrayTM (Fluidigm, Amsterdam, the Netherlands) technology was used for gene expression analyses by quantitative reverse transcription polymerase chain reaction (qRT-PCR, performed by Quintiles/Expression Analysis, Durham, NC)89. Standard TaqManTM Assays (Applied Biosystems/ThermoFisher Scientific, Foster City, CA) were used to assess the expression of 93 genes selected based on their selectivity and sensitivity to important hepatic receptors known to be modulated by environmental chemicals; importance in human hepatocyte functionality; and hepatotoxicity. […]

SMILES | outcome | AC50
CNC(=O)CSP(=S)(OC)OC | inactive | 
N#Cc1c(Cl)c(Cl)c(Cl)c(C#N)c1Cl |  | 75.6 µM (active)
CCC(C)(C)C(=O)OC1=C(c2ccc(Cl)cc2Cl)C(=O)OC12CCCCC2 | inactive | 
CC(C)OC(=O)Nc1cccc(Cl)c1 | inactive | 
CC(C)(C)C(O)C(Oc1ccc(Cl)cc1)n1cncn1 (stereo not given) | inactive | 
OCCOc1ccccc1 | inactive | 
CCc1ccc(C(=O)NN(C(=O)c2cc(C)cc(C)c2)C(C)(C)C)cc1 | inactive | 
CNC(=O)Oc1ccccc1OC(C)C | inactive | 
CCC(C)Nc1c([N+](=O)[O-])cc(C(C)(C)C)cc1[N+](=O)[O-] (stereo not given) | inactive | 
O=C1c2ccccc2C(=O)N1SC(Cl)(Cl)Cl | inactive | 
CCOC1Oc2ccc(OS(C)(=O)=O)cc2C1(C)C (stereo not given) |  | 85.7 µM (active)
CCC(C)(NC(=O)c1cc(Cl)c(C)c(Cl)c1)C(=O)CCl (stereo not given) | inactive | 
C[C@H]1[C@H](c2ccc(Cl)cc2)SC(=O)N1C(=O)NC1CCCCC1 | inactive | 
Clc1ccccc1-c1nnc(-c2ccccc2Cl)nn1 | inactive | 
CCCN(CCC)c1c([N+](=O)[O-])cc(C(F)(F)F)cc1[N+](=O)[O-] | inactive | 
CC1(C)C(C=C(Cl)Cl)C1C(=O)OC(C#N)c1ccc(F)c(Oc2ccccc2)c1 (stereo not given) |  | 50 µM (active)
COP(=S)(OC)Oc1ccc([N+](=O)[O-])cc1 | inactive | 
O=C(O)CCCOc1ccc(Cl)cc1Cl |  | 50.8 µM (active)
Oc1cc(Cl)ccc1Oc1ccc(Cl)cc1Cl | inactive | 82 µM (active) and 88.4 µM (active)

SMILES | outcome | AC50
CCOCN(C(=O)CCl)c1c(C)cccc1CC |  | 50 µM (active)
C#CCN1C(=O)COc2cc(F)c(N3C(=O)C4=C(CCCC4)C3=O)cc21 | inactive | 
ClC1C(Cl)C(Cl)C(Cl)C(Cl)C1Cl (stereo not given) | inactive | 
O=C(O)C(F)(F)C(F)(F)C(F)(F)C(F)(F)C(F)(F)C(F)(F)C(F)(F)F |  | 26.9 µM (active) and 21.7 µM (active)
CCN(CC)C(=O)SCc1ccc(Cl)cc1 | inactive | 
O=S1OCC2C(CO1)C1(Cl)C(Cl)=C(Cl)C2(Cl)C1(Cl)Cl (stereo not given) | inactive | 
CN1CSC(=S)N(C)C1 | inactive | 
COP(=O)(OC)OC=C(Cl)Cl | inactive | 
O=S(=O)(O)C(F)(F)C(F)(F)C(F)(F)C(F)(F)C(F)(F)C(F)(F)C(F)(F)C(F)(F)F |  | 27 µM (active) [middle of 4 runs]
Oc1ccc(Cl)cc1Cc1ccccc1 | inactive | 76.8 µM (active) and 83.6 µM (active)
O=C(O)COc1ccc(Cl)cc1Cl |  | 38.5 µM (active)
CC[C@H](C)[C@H]1O[C@]2(C=C[C@@H]1C)C[C@@H]1C[C@@H](C/C=C(\C)[C@@H](O[C@H]3C[C@H](OC)[C@@H](O[C@H]4C[C@H](OC)[C@@H](O)[C@H](C)O4)[C@H](C)O3)[C@@H](C)/C=C/C=C3\CO[C@@H]4[C@H](O)C(C)=C[C@@H](C(=O)O1)[C@]34O)O2 (tested in a mixture with another compound) |  | 16.3 µM (active)
CNC(=O)/C=C(\C)OP(=O)(OC)OC |  | 37.1 µM (active)
CC1(c2ccc(Oc3ccccc3)cc2)OC(=O)N(Nc2ccccc2)C1=O (stereo not given) |  | 32.1 µM (active)
CCCN(CCOc1c(Cl)cc(Cl)cc1Cl)C(=O)n1ccnc1 |  | 30.8 µM (active)
N#CN | inactive | 
O=C(Nc1ccccc1)Nc1cnns1 |  | 62.4 µM (active)
O=[N+]([O-])c1c(Cl)c(Cl)c(Cl)c(Cl)c1Cl | inactive | 
COc1nn(CSP(=S)(OC)OC)c(=O)s1 | inactive | 
